Results on 15 compounds are retold here after PubChem BioAssay.

For part of these data: Results with a measured potency or affinity are listed apart. Activity calls are given as the source filed them.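 The calls were made as follows, unless noted: active = fitted half-maximal concentration within 10 nM to 100 µM, steepness 0.5 to 2, significant signal drop, low assay interference; inactive = the rest.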

Assay [1] deals with Cell division control protein 42 homolog (Homo sapiens) (UniProt P60953). Briefly: inhibition of fluorescent GTP binding to constitutively active Cdc42 – biochemical, multiplex bead flow cytometry, Bodipy-FL-GTP, dose response (AID 1333;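 active = fitted half-maximal concentration within the tested dose range, moderate curve steepness, a statistically real signal drop, and little compound fluorescence or tag-binding interference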). Background: A flow cytometer gives signals particle by particle.
Sequence of Cell division control protein 42 homolog (Homo sapiens) (P60953 whole entry, looked up): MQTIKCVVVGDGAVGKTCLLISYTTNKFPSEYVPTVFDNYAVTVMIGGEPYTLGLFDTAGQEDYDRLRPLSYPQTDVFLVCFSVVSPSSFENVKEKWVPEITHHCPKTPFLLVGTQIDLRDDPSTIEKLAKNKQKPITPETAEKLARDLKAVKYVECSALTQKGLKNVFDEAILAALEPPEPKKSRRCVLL
For assay [2] the target is unchanged. The assay can be described thus: inhibition of fluorescent GTP binding to wildtype Cdc42 – biochemical, multiplex bead flow cytometry, Bodipy-FL-GTP, dose response (AID 1334;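 active = fitted half-maximal concentration within the tested range, moderate curve steepness, significant signal drop, and little compound fluorescence or bead-linkage interference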). The following applies: bead-based flow cytometry, Bodipy-FL-GTP binding to GST-Cdc42; at 100 µM (top of the series) unless noted.
Assay [3] addresses GTPase HRas (Homo sapiens) (UniProt P01112). Briefly: Ras wt fluorescent GTP loading blockade – biochemical, wildtype, multiplex bead flow cytometry, dose response (AID 1335). Conditions: bead-based flow cytometry, Bodipy-GTP binding to GST-Ras; at 100 µM (top of the series) unless noted.
Assay [4] has as its system Ras-related protein Rab-7a (dog), GTP binding. The assay can be described thus: blockers of fluorescent GTP binding to Rab7 – biochemical, wildtype, multiplex bead flow cytometry, dose response (AID 1336; call rule not given here).
The target of assay [5] is Ras-related C3 botulinum toxin substrate 1 (Homo sapiens) (UniProt P63000). Briefly: inhibition of wildtype Rac1 nucleotide loading – biochemical, multiplex bead flow cytometry, dose response (AID 1340;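 active = dose curve with midpoint inside tested range, moderate steepness, plateau gap beyond fit error, low compound glow and bead-link interference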). The following applies: GST-Rac1 beads, Bodipy-FL-GTP binding; at 100 µM (top of the series) unless noted.
For assay [6], the target named is GTPase HRas (Homo sapiens) (UniProt P01112). The assay can be described thus: blockade of GTP loading onto mutant Ras – biochemical, activated mutant, multiplex bead flow cytometry, dose response (AID 1341;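 active = dose-response curve with midpoint inside the tested range, moderate steepness, significant amplitude and little compound fluorescence or bead-attachment interference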;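 also: GST-tagged constitutively activated Ras mutant immobilized on beads and multiplexed with other GTPases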).
Sequence of GTPase HRas (Homo sapiens) (P01112 whole entry, looked up): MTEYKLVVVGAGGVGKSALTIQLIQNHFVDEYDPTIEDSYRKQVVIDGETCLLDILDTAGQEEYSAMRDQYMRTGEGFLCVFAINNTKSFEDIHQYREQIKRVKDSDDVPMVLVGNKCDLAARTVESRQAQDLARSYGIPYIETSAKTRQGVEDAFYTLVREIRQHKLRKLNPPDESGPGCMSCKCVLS

For `COc1ccc(CCNC(=O)C2CCCN2C(=O)NC2CCCCC2)cc1OC` (stereo not given), the call in assay [1], in assay [4] and in assay [6] was inactive. In assay [2], the fluorescence, percent of control (lower = inhibition) was 50.7%. For the same compound, the GTP binding, percent of control in assay [3] turned out to be 180%. The compound also displayed a GTP binding signal, raw median fluorescence (lower = inhibition) (MCF (arbitrary fluorescence units)) in assay [5] of 184.
On to `COc1ccc(C2=Nn3c(nnc3-c3ccco3)SC2)cc1OC`, for which the result in assay [1], in assay [4] and in assay [6] was inactive. The fluorescence, percent of control (lower = inhibition) in assay [2] was found to be 69.9%. The compound further displayed a GTP binding, percent of control in assay [3] of 137%. Further, the GTP binding signal, raw median fluorescence (lower = inhibition) (MCF (arbitrary fluorescence units)) in assay [5] was determined as 146.
In the case of `CN1CCc2nc3ccc(Cl)cc3c(-c3ccccc3Cl)c2C1`, the outcome in assay [1], in assay [4] and in assay [6] was inactive. The fluorescence, percent of control (lower = inhibition) in assay [2] stood at 37.3%. This compound also displayed a GTP binding, percent of control in assay [3] of 81.8%. The same compound yielded a GTP binding signal, raw median fluorescence (lower = inhibition) (MCF (arbitrary fluorescence units)) in assay [5] of 257.
Take `CSc1nc2ccc(NS(=O)(=O)c3c(Cl)cccc3Cl)cc2s1`: the compound was called inactive in assay [1], in assay [4] and in assay [6]. For the same compound, in assay [2], the fluorescence, percent of control (lower = inhibition) amounted to 31.2%. In addition, in assay [3], the GTP binding, percent of control was 77.9%. In assay [5], this compound displayed a GTP binding signal, raw median fluorescence (lower = inhibition) (MCF (arbitrary fluorescence units)) of 245.
`O=C(O)C1(NCc2ccc(F)cc2)CCCCC1`: the compound was called inactive in assay [1], in assay [4] and in assay [6]. Moreover, in assay [2], the fluorescence, percent of control (lower = inhibition) was determined as 62.4%. In addition, the GTP binding, percent of control in assay [3] is 89.4%. In addition, the GTP binding signal, raw median fluorescence (lower = inhibition) (MCF (arbitrary fluorescence units)) in assay [5] was 33.6.
For `CN(C)c1ccc([C@@H]2[C@@H]([N+](=O)[O-])[C@H]3C=Cc4ccccc4N3[C@H]2C(=O)c2ccc(Cl)cc2)cc1`, the compound was classed as inactive in assay [1], in assay [4] and in assay [6]. For the same compound, the fluorescence, percent of control (lower = inhibition) in assay [2] was found to be 46.5%. This compound also registered a GTP binding, percent of control in assay [3] of 60.6%. This compound registered a GTP binding signal, raw median fluorescence (lower = inhibition) (MCF (arbitrary fluorescence units)) in assay [5] of 169.
In the case of `COc1ccc(Nc2nc(-c3c(C)nc4ncccn34)cs2)cc1`, the compound was called inactive in assay [1], in assay [4] and in assay [6]. Further, the fluorescence, percent of control (lower = inhibition) in assay [2] came out at 29%. In assay [3], this compound gave a GTP binding, percent of control of 66%. This compound came in with a GTP binding signal, raw median fluorescence (lower = inhibition) (MCF (arbitrary fluorescence units)) in assay [5] of 140.
As for `O=C(O)c1cccnc1SCc1cccc(Cl)c1`, the outcome in assay [1], in assay [4] and in assay [6] was inactive. The fluorescence, percent of control (lower = inhibition) in assay [2] was determined as 102%. In assay [3], this compound came in with a GTP binding, percent of control of 117%. The compound further displayed a GTP binding signal, raw median fluorescence (lower = inhibition) (MCF (arbitrary fluorescence units)) in assay [5] of 79.9.
In the case of `CCOc1cc(/C=N/NC(=O)c2cccs2)cc([N+](=O)[O-])c1O`, the compound was classed as inactive in assay [1], in assay [4] and in assay [6]. Besides, in assay [2], the fluorescence, percent of control (lower = inhibition) came to 25.2%. The same compound had a GTP binding, percent of control in assay [3] of 57.7%. For the same compound, the GTP binding signal, raw median fluorescence (lower = inhibition) (MCF (arbitrary fluorescence units)) in assay [5] worked out at 108.
On to `Cc1n[nH]c(=S)c2nn(-c3cccc(Cl)c3)c(C)c12`, for which the result in assay [1], in assay [4] and in assay [6] was inactive. Besides, the fluorescence, percent of control (lower = inhibition) in assay [2] is 55.8%. Moreover, the GTP binding, percent of control in assay [3] came out at 71.1%. In addition, in assay [5], the GTP binding signal, raw median fluorescence (lower = inhibition) (MCF (arbitrary fluorescence units)) was 217.
For the compound `COc1ccc(C(=O)N/C(=C\c2cccc([N+](=O)[O-])c2)C(=O)Nc2cccc(C(=O)O)c2)cc1`, the compound was called inactive in assay [1], in assay [4] and in assay [6]. Also, the fluorescence, percent of control (lower = inhibition) in assay [2] was 35.1%. Besides, the GTP binding, percent of control in assay [3] stood at 78.2%. In addition, the GTP binding signal, raw median fluorescence (lower = inhibition) (MCF (arbitrary fluorescence units)) in assay [5] worked out at 162.
Regarding `Cc1ccc(Cc2cnc(NC(=O)/C(C#N)=C/c3ccc(-c4ccc([N+](=O)[O-])cc4)o3)s2)cc1`, the outcome in assay [1], in assay [4] and in assay [6] was inactive. Further, in assay [2], the fluorescence, percent of control (lower = inhibition) was 28.5%. In addition, the GTP binding, percent of control in assay [3] was 75.1%. Besides, the GTP binding signal, raw median fluorescence (lower = inhibition) (MCF (arbitrary fluorescence units)) in assay [5] came to 223.
Turning to `Cc1ccc(CN2CC34C=CC(C)(O3)C(C(=O)O)C4C2=O)cc1` (stereo not given), the result in assay [1], in assay [4] and in assay [6] was inactive. The fluorescence, percent of control (lower = inhibition) in assay [2] came out at 60.3%. Also, in assay [3], the GTP binding, percent of control was 87.8%. In addition, in assay [5], the GTP binding signal, raw median fluorescence (lower = inhibition) (MCF (arbitrary fluorescence units)) worked out at 33.4.
Turning to `Cc1ccc(/C=C(\CCC(=O)O)c2nc3ccccc3s2)cc1[N+](=O)[O-]`, the call in assay [1], in assay [4] and in assay [6] was inactive. Also, the fluorescence, percent of control (lower = inhibition) in assay [2] amounted to 24.9%. The same compound returned a GTP binding, percent of control in assay [3] of 70.3%. The GTP binding signal, raw median fluorescence (lower = inhibition) (MCF (arbitrary fluorescence units)) in assay [5] was found to be 216.
Regarding `CCOc1ccc(C2C(C(=O)O)CCC(=O)N2C2CCCCC2)cc1` (stereo not given), the compound was classed as inactive in assay [1], in assay [4] and in assay [6]. In assay [2], the fluorescence, percent of control (lower = inhibition) was found to be 23%. This compound also had a GTP binding, percent of control in assay [3] of 59.8%. In assay [5], this compound returned a GTP binding signal, raw median fluorescence (lower = inhibition) (MCF (arbitrary fluorescence units)) of 178.
